This is part of a sample that, as a whole, favours compounds with a hit. Of some 79,000 tested, about 15% had one in any assay. Cut-off read from the data, not from the text of the source: active = growth inhibition above about 70%; inactive = the rest.
Key:
[1] = NCI Yeast Anticancer Drug Screen. Data for the rad50 strain (AID 155);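 note: 0% = growth of vehicle-only cultures of the same strain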; conditions: S. cerevisiae rad50 strain growth inhibition; at 50.0 µM; stronger effect = higher value
In short: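 Vehicle-treated cultures provide the reference for the growth inhibition reported for compound-exposed, repair-deficient yeast.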

[2] = NCI Yeast Anticancer Drug Screen. Data for the mec2-1 strain (AID 157); conditions: S. cerevisiae mec2-1 strain, at 50.0 µM, stronger effect = higher value
In short: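 Test agents were screened against the mec2-1 yeast strain, with defined DNA repair or cell cycle alteration. Growth was scored as inhibition against vehicle-only controls.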

[3] = NCI Yeast Anticancer Drug Screen. Data for the sgs1 mgt1 strain (AID 161);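 note: 0% = growth of cultures given vehicle only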; conditions: S. cerevisiae sgs1 mgt1 strain, at 50.0 µM, stronger effect = higher value
In short: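 Test agents were incubated with a DNA-repair-mutant yeast strain. Growth was then read and compared against vehicle-treated controls.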

[4] = NCI Yeast Anticancer Drug Screen. Data for the cln2 rad14 strain (AID 165);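 note: 0% = growth equal to vehicle treated cultures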; conditions: S. cerevisiae cln2 rad14 strain, at 50.0 µM, stronger effect = higher value
In short: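 Growth of compound-exposed yeast (cln2 rad14 genotype) measured and expressed as inhibition relative to vehicle.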

[5] = NCI Yeast Anticancer Drug Screen. Data for the bub3 strain (AID 167); conditions: S. cerevisiae bub3 mutant strain, at 50.0 µM, stronger effect = higher value
In short: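 Mutant yeast screening strain plus compound; vehicle-treated cultures serve as the 0% inhibition reference.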

[6] = NCI Yeast Anticancer Drug Screen. Data for the mlh1 rad18 strain (AID 175); conditions: S. cerevisiae mlh1 rad18 strain growth inhibition; at 50.0 µM; stronger effect = higher value
In short: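 In this whole-cell yeast screen, a strain with altered DNA damage repair is challenged with compound, and its growth is measured against matched vehicle-treated controls.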

Measured: growth inhibition

O=CNCCNC=O
inactive: [1] 0.05% | [2] -2.25% | [3] -15% | [4] -12.7% | [5] 0.65% | [6] -1.85%

CC[Si](C)(C)COC(N)=O
inactive: [1] -23.2% | [2] 8.1% | [3] -12.4% | [4] -1.55% | [5] -4.15% | [6] -37%

COc1cc(NCCN=C(N)NC#N)c2ncccc2c1
inactive: [1] 0.95% | [2] 4.75% | [3] -0.7% | [4] -18.4% | [5] -15.4% | [6] 2.6%

O=C(NC1CCCCC1)NC12CC3CC(CC(F)(C3)C1)C2
inactive: [1] -9.9% | [2] -12.8% | [3] -7.55% | [4] 5.65% | [5] -12.1% | [6] 6.7%

CCCCCCCCCCCCCCCCCC(=O)N/N=C/c1ccccc1
inactive: [1] 1% | [2] -2.8% | [3] 12% | [4] 2.95% | [5] -1.5% | [6] -5.55%

OC1(c2ccccc2)CC2C=CC1C2 (configuration not stated)
inactive: [1] -5.9% | [2] 8.2% | [3] 8.05% | [4] 17.2% | [5] 15.3% | [6] 5.15%

CC(C)(C)C(=O)OCC1C(=O)OCC1C(=O)N1Cc2cc3ccccc3nc2C1 (configuration not stated)
inactive: [1] -7.7% | [2] -19.9% | [3] 1.55% | [4] -13% | [5] -8.2% | [6] -16.2%

COc1cccc2c1CCC(=O)C2
inactive: [1] -31.7% | [2] -44.8% | [3] -35.1% | [4] 8% | [5] -44.8% | [6] -18.3%

CCC(CC)=NNc1ccc([N+](=O)[O-])cc1[N+](=O)[O-]
inactive: [1] -2.45% | [2] -11.4% | [3] -13.6% | [4] -51.1% | [5] 0.75% | [6] -9.85%

O=C1CSC(=S)N1.[Cu+2]
inactive: [1] -7.9% | [2] -9.5% | [3] 7.7% | [4] -7.65% | [5] -4.5% | [6] 4.3%

CCCCCCOC(=O)C(O)C(C)(Cl)c1ccccc1 (configuration not stated)
inactive: [1] 11.3% | [2] 9.9% | [3] 4.6% | [4] 15.9% | [5] 12.6% | [6] 13.7%

O=c1[nH]c2c(c(=O)[nH]1)SSC2
inactive: [1] -24.4% | [2] -12.8% | [3] -39.4% | [4] -7.7% | [5] -28.4% | [6] -10.1%

CN(C)S(=O)(=O)c1ccc(Cl)cc1
inactive: [1] -1.65% | [2] -4.4% | [3] 2.7% | [4] 0.3% | [5] -0.2% | [6] -9.3%

O=C1C2=Nc3ccccc3C(O)N2c2ccccc21 (configuration not stated)
inactive: [1] 12.8% | [2] 22.4% | [3] 12% | [4] 47.4% | [5] 17.3% | [6] 8.75%

Cc1[nH]c(=O)[nH]c1C(=O)c1ccc(-n2ccnc2)cc1
inactive: [1] -1.45% | [2] -9.75% | [3] 16.1% | [4] 16.2% | [5] 5.25% | [6] -9.15%

CCCCN(CCCC)Cc1ccnc(C)c1O
inactive: [1] -9.3% | [2] 5.85% | [3] -8.5% | [4] 8.7% | [5] 3.75% | [6] 7.9%

CC(C)=CCC/C(C)=N\Nc1ccc([N+](=O)[O-])cc1[N+](=O)[O-]
inactive: [1] -39.4% | [2] -6.7% | [3] 4.75% | [4] -15.6% | [5] 2.15% | [6] 5.4%

CCOC(=O)C(=CNC(=S)Nc1ccc(Cl)c(Cl)c1)C(=O)OCC
inactive: [1] 53.5% | [2] 39.5% | [3] 59.7% | [4] 45.6% | [5] 39% | [6] 67.5%

CCOC(=O)C1SCSCC1=O (configuration not stated)
inactive: [1] -1.1% | [2] -1.7% | [3] -5.55% | [4] -30.2% | [5] -20.6% | [6] 6%

[Cl][Pt+2][Cl].[NH-]CC1([NH-])CCCCC1
inactive: [1] -10.2% | [2] 14.1% | [3] -19.6% | [4] -2.8% | [5] -5.6% | [6] -31.9%

COc1ccc(NC(=O)C/C(C)=C2/C(=O)NN(c3ccccc3)C2=O)cc1
inactive: [1] 33.5% | [2] 15.2% | [3] 39.9% | [4] 4.5% | [5] 19.1% | [6] 41.1%

CCOC(=S)SCc1cc(C(C)(C)C)c(O)c(C(C)(C)C)c1
inactive: [1] 2.7% | [2] 14.4% | [3] 20.2% | [4] -20.2% | [5] 1.15% | [6] 1.8%

O=C(O)C1CCCCN1O (configuration not stated)
inactive: [1] -7.85% | [2] -2.15% | [3] -15.9% | [4] 5.75% | [5] 10.9% | [6] -6.15%

O=[N+]([O-])c1ccccc1-c1ccccc1CO
inactive: [1] -22% | [2] -19.2% | [3] -41.4% | [4] -23.4% | [5] -18.4% | [6] -28.9%

CCc1c(O)c2c([nH]c1=O)SC(C)(C)CC2=NCC(C)C
inactive: [1] -23.8% | [2] -33.5% | [3] -16.9% | [4] -2.45% | [5] -43.6% | [6] 9.15%

CCOC(=O)c1cc(NC(C)=O)cn1C
inactive: [1] 4.4% | [2] 8.8% | [3] -1.15% | [4] -11% | [5] 6.45% | [6] 16.4%

CCOC(=O)c1cc(C)nc2ccc(Br)cc12
inactive: [1] -3.2% | [2] 3.45% | [3] -11.2% | [4] -5.85% | [5] 4.2% | [6] -11.7%

O=C(O)CC(=O)c1ccccc1
inactive: [1] -27.8% | [2] 4.85% | [3] -10.4% | [4] 14.2% | [5] 4.35% | [6] -15.8%

C=CCCCCCCCCC(=O)N1CCN(C)CC1
inactive: [1] 46.1% | [2] -14% | [3] 9.1% | [4] 16.6% | [5] -5.25% | [6] 27.6%

O=C1ON=C(c2ccccc2)/C1=C\C=C\c1ccccc1
inactive: [1] 18.2% | [2] 9.9% | [3] 1.45% | [4] 23.1% | [5] 35.6% | [6] 14.5%

Cc1cc(C)c(C)c(C(=O)OC(C)C)c1C
inactive: [1] 2.7% | [2] -9.7% | [3] 3.35% | [4] 15.4% | [5] -3.85% | [6] -8.55%

CC(=O)Nc1ncc2ccccc2c1-c1ccc(NC(=O)CCCl)cc1
inactive: [1] -0.65% | [2] 19.4% | [3] 19.8% | [4] -1.3% | [5] 3.6% | [6] 12.8%

CCOC(=O)CCC(C(=O)c1cccnc1)c1ccccn1 (configuration not stated)
inactive: [1] -4% | [2] -3.6% | [3] 6.7% | [4] -52.9% | [5] -4.6% | [6] -7.05%

Nc1[nH]c(=O)nc2nc(I)[nH]c12
inactive: [1] 5.05% | [2] 2.75% | [3] 22.7% | [4] -17.2% | [5] 22.9% | [6] 3.35%

O=C(O)/C=C\c1ccc(OC(=O)c2ccccc2)cc1
inactive: [1] -1.1% | [2] -12.6% | [3] -21% | [4] -24.6% | [5] -4.95% | [6] 33.1%

CN(/N=C/C=N/N(C)C1=NCCN1)C1=NCCN1
inactive: [1] 4.35% | [2] -5.75% | [3] 0.15% | [4] 8.05% | [5] 0.25% | [6] -9.65%

Cc1cc2c(cc1C)NC(C)CC(=O)N2 (configuration not stated)
inactive: [1] 5.8% | [2] -13.1% | [3] 4.2% | [4] 14.1% | [5] -0.2% | [6] 21.7%

CCCCCCCCCCCCSc1nc2c([nH]1)c(=O)n(C)c(=S)n2C
inactive: [1] -24.1% | [2] 0.75% | [3] -31.9% | [4] 16.4% | [5] -1.05% | [6] -15.2%

C/C=C/CNc1ccc(C)cc1
inactive: [1] 30.5% | [2] 20.9% | [3] 25.7% | [4] 28.4% | [5] 2.2% | [6] 22.8%

O=C(Nc1ccc(C(=O)O)cc1)Nc1cccc(F)c1
inactive: [1] 14.8% | [2] 8.35% | [3] 10.2% | [4] 14.6% | [5] 22.6% | [6] 13.8%

Cc1cccc(NC(=O)c2cccc([N+](=O)[O-])c2C(=O)O)c1C
inactive: [1] 4.8% | [2] 11.9% | [3] 3.75% | [4] -7.15% | [5] 25.6% | [6] 10.8%

Cc1ccccc1-c1ccccc1
inactive: [1] 14.8% | [2] 1.3% | [3] -17.7% | [4] -45.8% | [5] -5.8% | [6] 17.6%

— PubChem BioAssay (NCI)
